Data reported in PubChem BioAssay (NCI).
Compounds without any hit were thinned out: in the full panel of roughly 79,000, 15% have a hit. Unmarked numbers belong to inactive results. Calls of active or inactive are those of the source. Rule as the data show it: active = growth inhibition above about 70%; inactive = the rest.

Test: NCI Yeast Anticancer Drug Screen. Data for the cln2 rad14 strain (AID 165);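 also: 0% = growth equal to vehicle treated cultures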
Details: S. cerevisiae cln2 rad14 strain, stronger effect = higher value
Method: Growth inhibition of yeast strains with defined genetic alterations is measured as a screen for potential anti-cancer activity. Selected strains with alterations in DNA damage repair or cell cycle control were exposed to compounds and growth inhibition was measured relative to vehicle treated controls. The strain used in this assay is cln2 rad14

[1] = at 5.0 µM (retest, dose inferred, filed as 0.5)
[2] = at 50.0 µM (retest, dose inferred, filed as 5.0)

O=C(Cl)c1ccccn1
growth inhibition [1]: 6%
growth inhibition [2]: 99% (active)
growth inhibition (at 50.0 µM): 99.3% (active)

Cc1cc(N(CCCl)CCCl)ccc1CN1CCCN(Cc2ccc(N(CCCl)CCCl)cc2C)C1c1cccc(F)c1
growth inhibition [1]: 2%
growth inhibition [2]: 97% (active)
growth inhibition (at 50.0 µM): -0.15%

O=[As]c1ccc(Cl)cc1Cl (configuration not stated)
growth inhibition [1]: 100% (active)
growth inhibition [2]: 99% (active)
growth inhibition (at 50.0 µM): 99.3% (active)

BrCc1ccc2ncccc2c1
growth inhibition [1]: 11%
growth inhibition [2]: 99% (active)
growth inhibition (at 50.0 µM): 98.5% (active)

CCN(CCCl)c1cc(CN(C)C)cc(NC(=O)c2ccc(C(=O)Nc3cccc(N(CCCl)NN)c3)cc2)c1
growth inhibition [1]: 1%
growth inhibition [2]: 95% (active)
growth inhibition (at 50.0 µM): 56.2%

NN1CCCC1C(=O)O (configuration not stated)
growth inhibition [1]: 3%
growth inhibition [2]: -2%
growth inhibition (at 50.0 µM): 76.2% (active)

CCC(C)N1CN(c2ccccc2)C2(CCN(CC3COc4ccccc4O3)CC2)C1=O (configuration not stated)
growth inhibition [1]: 11%
growth inhibition [2]: 13%
growth inhibition (at 50.0 µM): 8.65%

CC[N+](C)(CC)CCNC(=O)C(O)(c1ccccc1)c1ccccc1
growth inhibition [1]: -2%
growth inhibition [2]: 35%
growth inhibition (at 50.0 µM): 93.2% (active)

Cn1c2cccc(=O)c-2nc2ccccc21
growth inhibition [1]: -22%
growth inhibition [2]: 34%
growth inhibition (at 50.0 µM): -2.9%

O=[N+]([O-])C(Br)CO (configuration not stated)
growth inhibition [1]: 9%
growth inhibition [2]: 95% (active)
growth inhibition (at 50.0 µM): 84.8% (active)

CC[PH+](CC)CC.CC[PH+](CC)CC.[Au]
growth inhibition [1]: 27%
growth inhibition [2]: 93% (active)
growth inhibition (at 50.0 µM): 89.2% (active)

Cc1ccc(P(c2ccc(C)cc2)c2ccc(C)cc2)cc1
growth inhibition [1]: 69%
growth inhibition [2]: 44%
growth inhibition (at 50.0 µM): 35.9%

COC1=CC2=CCC3C(CCC4(C)C3CCC4(C)OC(C)=O)C2(C)CC1 (configuration not stated)
growth inhibition [1]: 0%
growth inhibition [2]: 35%
growth inhibition (at 50.0 µM): 30.6%

CC(=O)OCC1OC([S-])C(OC(C)=O)C(OC(C)=O)C1OC(C)=O.CC[PH+](CC)CC.CC[PH+](CC)CC.[Au].[Au] (configuration not stated)
growth inhibition [1]: 98% (active)
growth inhibition [2]: 99% (active)
growth inhibition (at 50.0 µM): 91.3% (active)
